System: Plasmodium falciparum
Experiment: GSK_TCMDC: Inhibition of Plasmodium falciparum 3D7 in whole red blood cells, using parasite LDH activity as an index of growth. Test compounds present at 2uM
Type: functional

| Structure (SMILES) | Inhibition |
| --- | --- |
| CCC(Cc1ccccc1)c1cc(O)c(Cc2ccc(-c3ccccc3)cc2)c(=O)o1 (configuration not stated) | 89% |
| COc1cc(C(=O)NC2CCN(Cc3ccccc3)CC2)ccc1-c1cc2cc(Cl)c(Cl)cc2[nH]1.O=C(O)C(F)(F)F | 100% |
| O=C(/C=C/C=C/c1ccccc1)NCCCCCN1CCC(c2c[nH]c3ccccc23)CC1 | 85% |
| CN1CCCN(Cc2ccc(-c3ccc(NS(=O)(=O)c4cccc5cccnc45)cc3)cc2)CC1.O=C(O)C(F)(F)F | 99% |
| Cl.N=C(N)c1ccc(NN=Cc2ccc(Oc3ccc(C(=N)N)cc3)cc2)cc1 | 99% |
| Cc1cccc(-c2cc3cc(Nc4ccnc5cc(-c6nccs6)ccc45)ccc3[nH]2)c1.Cl | 100% |
| O=C(Nc1ccc(OC2CCN(Cc3ccc(F)cc3)C2)c(Cl)c1)c1ccccc1.O=C(O)C(F)(F)F (configuration not stated) | 91% |
| COc1cc(CNc2ncc(-c3ccsc3)c(-c3nccs3)n2)cc(OC)c1 | 86% |
| CC(C)N1CCC(N(Cc2ccc(-c3ccc(Cl)cc3)cc2)C(=O)Cn2c(CCc3cccc(F)c3F)cc(=O)c3ccccc32)CC1.O=C(O)C(O)C(O)C(=O)O | 96% |
| CCCNCc1ccc(-c2ccc(CN(CCOC)C(=O)c3cnc(C)cn3)cc2)nc1.O=C(O)C(F)(F)F | 81% |
| CC1CN(c2cnn(C/C=C/c3ccc(NC(=O)c4ccc(Cl)cc4)cc3)c(=O)c2Cl)CC(C)N1.O=C(O)C(F)(F)F (configuration not stated) | 88% |
| Cc1ccc(C)c(CC(=O)N2CCC(n3c(C)nc4ccc(F)cc43)CC2)c1 | 100% |
| CC(C)(C(=O)Nc1ccc(N2CCC3(CCCN(CC4CC4)C3)CC2)c(Cl)c1)c1cccc(C(F)(F)F)c1 | 92% |
| Cc1cccc2nc(-c3cccc(-c4cccc(NC(=O)c5cn(C)c(=O)n5C)c4)c3)[nH]c12 | 99% |
| Cl.c1cc2c3c(cccc3c1)NC(CCCCCCCCC1=Nc3cccc4cccc(c34)N1)=N2 | 93% |
| CN(C(=O)c1cc2c(-c3cncnc3)cccc2[nH]1)c1ccccc1 | 92% |
| N=C(N)CCN(Cc1ccccc1)c1ccc(Cl)cc1 | 98% |
| O=C(NCC1CCN(Cc2cccc(F)c2)C1)c1cc(-c2cccc(C(F)(F)F)c2)cs1.O=C(O)C(F)(F)F (configuration not stated) | 96% |
| COc1ccc2c(c1)CC(C)(C)NC2CCCCCCCCC1NC(C)(C)Cc2cc(OC)ccc21.O=C(O)C(=O)O (configuration not stated) | 98% |
| Cc1cc(-c2ccc(CN3Cc4ccccc4C3)cc2)ccc1S(=O)(=O)NCCN1CCCC1.O=C(O)C(F)(F)F | 94% |
| COc1ccc(C(C(=O)NC2CCN(C[C@H](O)c3ccnc4ccc(OC)cc34)CC2)N2CCN(Cc3ccccc3)CC2)cc1 (some centres not stated) | 100% |
| Cc1cccc(-c2nc3[nH]c(=O)cc(NC(=O)C(C)C)n3n2)c1 | 96% |
| COc1cc(OC)c2c(C)cc(NCCCN3CCOCC3)nc2c1 | 99% |
| CC(C)C[C@H](NC(=O)c1cc2ccccc2s1)C(=O)N[C@H]1CCN(Cc2ccc(OCCCN(C)C)c(Cl)c2)C1.O=C(O)C(F)(F)F | 100% |
| Nc1ncc(-c2ccsc2)c2ccc(-c3ccc4cn[nH]c4c3)cc12 | 95% |
| CN(C)CCOc1cc(NC(=O)Nc2ccc3c(c2)CCCC3=O)ccc1I | 94% |
| O=C(Nc1ccc(F)cc1)N1CCCN(c2ccnc3cc(Cl)ccc23)CC1.O=C(O)C(F)(F)F | 97% |

System: Plasmodium falciparum
Experiment: GSK_TCMDC: Inhibition of Plasmodium falciparum Dd2 in whole red blood cells, using parasite LDH activity as an index of growth. Test compounds present at 2uM
Type: functional

| Structure (SMILES) | Inhibition |
| --- | --- |
| CCNc1cc(C(=O)N[C@@H](Cc2ccccc2)[C@H](O)CNC(C)CCCC(C)C)cc(N2CCCS2(=O)=O)c1.O=CO (some centres not stated) | 98% |
| Cn1ccnc1CCC(=O)Nc1ccc(Cl)cc1C(=O)Nc1ccc(Cl)cc1 | 3% |
| COCCNCc1ccc(-c2cccc(CN(C(=O)NCCc3ccccc3)C3CCN(Cc4ccccc4)CC3)c2)cc1.O=C(O)C(F)(F)F | 90% |
| Br.C=CCc1cccc(C)c1OCCCON1C(=N)N=C(N)NC1(C)C | 95% |
| CN(C)CC(=O)Nc1cccc(Nc2nccc(NCC(O)c3ccccc3)n2)c1 (configuration not stated) | 3% |
| Cn1nc(-c2ccccc2F)c2cc(C(=O)NC3CCN(Cc4ccccc4)CC3)sc21 | 34% |
| CC(=O)N1CCN(c2ccc(NC(=O)c3oc(-c4ccccc4)nc3C(F)(F)F)cn2)CC1 | 93% |
| O=C(Nc1cccc(CN2CCCN(Cc3ccc(O)cc3)CC2)c1)c1cccc(F)c1.O=C(O)C(F)(F)F | 4% |
| O=C(C=Cc1ccc(Cl)c(Cl)c1)NCCCCCN1CCC(CCNC(=O)c2cccc3ccccc23)CC1 | 0% |
| Cc1cc2cc(/C=C/C(=O)NC3CCC(CCN4CCc5ccc(C#N)cc5CC4)CC3)ccc2[nH]1.Cl (configuration not stated) | 49% |
| Cc1nc(-c2ccncc2)sc1C(=O)Nc1ccc(Cl)cc1C(=O)Nc1ccc(Cl)cc1 | 47% |
| Cc1c(C)n(C2CCCC2)c2ncnc(OC3CCN(CC(=O)NC4CC4)CC3)c12 | 92% |
| COc1cc(C)ccc1N1CCN(CCCCNC(=O)c2ccc(NC(=O)c3ccc(Cl)cc3)cc2)CC1 | 31% |
| CCC(Cc1ccccc1)c1cc(O)c(Cc2ccc(-c3ccccc3)cc2)c(=O)o1 (configuration not stated) | 0% |
| COc1cc(C(=O)NC2CCN(Cc3ccccc3)CC2)ccc1-c1cc2cc(Cl)c(Cl)cc2[nH]1.O=C(O)C(F)(F)F | 100% |
| O=C(/C=C/C=C/c1ccccc1)NCCCCCN1CCC(c2c[nH]c3ccccc23)CC1 | 7% |
| CN1CCCN(Cc2ccc(-c3ccc(NS(=O)(=O)c4cccc5cccnc45)cc3)cc2)CC1.O=C(O)C(F)(F)F | 85% |
| Cl.N=C(N)c1ccc(NN=Cc2ccc(Oc3ccc(C(=N)N)cc3)cc2)cc1 | 100% |
| Cc1cccc(-c2cc3cc(Nc4ccnc5cc(-c6nccs6)ccc45)ccc3[nH]2)c1.Cl | 100% |
| O=C(Nc1ccc(OC2CCN(Cc3ccc(F)cc3)C2)c(Cl)c1)c1ccccc1.O=C(O)C(F)(F)F (configuration not stated) | 86% |

| Structure (SMILES) | Inhibition |
| --- | --- |
| COc1cc(CNc2ncc(-c3ccsc3)c(-c3nccs3)n2)cc(OC)c1 | 82% |
| CC(C)N1CCC(N(Cc2ccc(-c3ccc(Cl)cc3)cc2)C(=O)Cn2c(CCc3cccc(F)c3F)cc(=O)c3ccccc32)CC1.O=C(O)C(O)C(O)C(=O)O | 73% |
| CCCNCc1ccc(-c2ccc(CN(CCOC)C(=O)c3cnc(C)cn3)cc2)nc1.O=C(O)C(F)(F)F | 14% |
| CC1CN(c2cnn(C/C=C/c3ccc(NC(=O)c4ccc(Cl)cc4)cc3)c(=O)c2Cl)CC(C)N1.O=C(O)C(F)(F)F (configuration not stated) | 82% |
| Cc1ccc(C)c(CC(=O)N2CCC(n3c(C)nc4ccc(F)cc43)CC2)c1 | 99% |
| CC(C)(C(=O)Nc1ccc(N2CCC3(CCCN(CC4CC4)C3)CC2)c(Cl)c1)c1cccc(C(F)(F)F)c1 | 0% |
| Cc1cccc2nc(-c3cccc(-c4cccc(NC(=O)c5cn(C)c(=O)n5C)c4)c3)[nH]c12 | 80% |
| Cl.c1cc2c3c(cccc3c1)NC(CCCCCCCCC1=Nc3cccc4cccc(c34)N1)=N2 | 6% |
| CN(C(=O)c1cc2c(-c3cncnc3)cccc2[nH]1)c1ccccc1 | 99% |
| N=C(N)CCN(Cc1ccccc1)c1ccc(Cl)cc1 | 98% |
| O=C(NCC1CCN(Cc2cccc(F)c2)C1)c1cc(-c2cccc(C(F)(F)F)c2)cs1.O=C(O)C(F)(F)F (configuration not stated) | 10% |
| COc1ccc2c(c1)CC(C)(C)NC2CCCCCCCCC1NC(C)(C)Cc2cc(OC)ccc21.O=C(O)C(=O)O (configuration not stated) | 62% |
| Cc1cc(-c2ccc(CN3Cc4ccccc4C3)cc2)ccc1S(=O)(=O)NCCN1CCCC1.O=C(O)C(F)(F)F | 10% |
| COc1ccc(C(C(=O)NC2CCN(C[C@H](O)c3ccnc4ccc(OC)cc34)CC2)N2CCN(Cc3ccccc3)CC2)cc1 (some centres not stated) | 72% |
| Cc1cccc(-c2nc3[nH]c(=O)cc(NC(=O)C(C)C)n3n2)c1 | 93% |
| COc1cc(OC)c2c(C)cc(NCCCN3CCOCC3)nc2c1 | 3% |
| CC(C)C[C@H](NC(=O)c1cc2ccccc2s1)C(=O)N[C@H]1CCN(Cc2ccc(OCCCN(C)C)c(Cl)c2)C1.O=C(O)C(F)(F)F | 89% |
| Nc1ncc(-c2ccsc2)c2ccc(-c3ccc4cn[nH]c4c3)cc12 | 41% |
| CN(C)CCOc1cc(NC(=O)Nc2ccc3c(c2)CCCC3=O)ccc1I | 31% |
| O=C(Nc1ccc(F)cc1)N1CCCN(c2ccnc3cc(Cl)ccc23)CC1.O=C(O)C(F)(F)F | 16% |
